Eight compounds from PubChem BioAssay (NCI) can be followed below.

SMILES strings stand for the structures. The panel holds about 83,000 compounds, 20% with a hit somewhere; the sample as a whole holds those more often.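 Step 1: grow cells in 96-well plates. Step 2: add test compound at a single concentration. Step 3: incubate 48 h. Step 4: record percent growth.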 Unmarked numbers belong to inactive results. Active and inactive are the calls of the source. Rule for the calls: active = growth percent below 10; inactive = the rest.

Experiment in all cases: NCI-60 one-dose screen, 48 h (100 = growth as untreated, 0 = no growth, -100 = all killed)
Common to all, as to conditions: 10 µM unless noted

The test system of assay [1] is NCI-H23 lung.
For assay [2], the system named is NCI-H226 lung.
In assay [3] the test system is NCI-H322M lung.
Assay [4] concerns HOP-62 NSCLC.
Assay [5] deals with NCI-H460 lung.
In assay [6] the test system is HOP-92 NSCLC.
Assay [7] deals with NCI-H522 lung.
Assay [8] concerns A549/ATCC NSCLC.
Assay [9] relates to 786-0 renal.
Assay [10] has as its system COLO 205 colon.
Assay [11] has as its system DU-145 prostate.
Assay [12] has as its system K-562 leukemia.
Assay [13] relates to MALME-3M melanoma.
Assay [14] relates to MDA-MB-231 breast.
The test system of assay [15] is RXF 393 renal.
For assay [16], the system named is SF-268 CNS.
For assay [17], the system named is SF-295 CNS.
Assay [18] has as its system SF-539 CNS.
Assay [19] deals with UACC-257 melanoma.
The test system of assay [20] is M14 melanoma.

As for `C=C(C)[C@@H]1CCC[C@]2(C(=O)OC)CC[C@]3(C)[C@@H](CC[C@@H]4[C@@]5(C)CCCNC(C)(C)[C@@H]5CC[C@]43C)[C@@H]12`, the growth was 96% in assay [1]; 84.4% in assay [2]; 79.6% in assay [3]; 85.5% in [4]; 94.4% in [5]; 70.7% in assay [6]. Besides, the growth in assay [7] was 91.8%; in assay [8], 91.9%; in assay [9], 90.1%; in [10], 76.1%; in assay [11] it was 105%; in [12], 55.4%. Further, the growth was 79.6% in assay [13]; 85.5% in assay [14]; 90.9% in [15]; 93.4% in assay [16]; 104% in [17]; 98.7% in [18]. For the same compound, the growth was 98.9% in assay [19] and 97% in assay [20].
`C#CCOc1cccc(Nc2c(Cl)c(CCl)nc3ccc(Oc4ccccc4)cc23)c1`: the growth in assay [1] is 64.2%; in assay [2], 72.3%; in assay [3] it was 83.7%; in [4], 93.1%; in assay [5], 96.2%; in [6], 64.2%. Also, the growth in assay [7] was -6.45% (active); in assay [8], 90.7%; in assay [9], 17.7%; in [10], 83.2%; in assay [11], 43.8%; in assay [12], 15%. Moreover, the growth in [13] was 68.4%; in assay [14] it was 33.2%; in [15], 78.6%; in assay [16] it was 18.8%; in assay [17] it was 88.7%; in assay [18], 80.7%. Further, the figures for the growth in assay [19] and in assay [20] were 90% and 47.7%, respectively.
In the case of `CCOC(=O)c1c(C)nc2c(c1N)C(=O)C(=O)N2CCc1ccc(OC)c(OC)c1`, the growth in assay [1] is 67%; in assay [2], 74%; in assay [3], 109%; in [4], 58.9%; in assay [5] it was 88.2%; in assay [6] it was 81.8%. Moreover, the growth in assay [7] was 31.9%; in assay [8] it was 66%; in assay [9] it was 82.9%; in assay [10] it was 99.3%; in assay [11], 89.7%; in assay [12], 25.6%. Besides, the growth is 79.1% in assay [13]; 80.4% in assay [14]; 83.8% in assay [15]; 78.7% in assay [16]; 63.3% in [17]; 70% in assay [18]. Further, the growth was 46.8% in assay [19] and 70.6% in assay [20].
For the compound `COC(=O)CCc1c(/C=C2\N=C(c3ccc[nH]3)C=C2OC)[nH]c(C)c1C(=O)OCc1ccccc1`, the growth in [1] was 20.4%; in [2], 19.6%; in assay [3], 55.9%; in assay [4], -3.97% (active); in assay [5] it was 12.4%; in assay [6] it was -9.37% (active). Also, the growth in assay [7] was -20.3% (active); in assay [8], 11.9%; in assay [9], -26.2% (active); in assay [10], 4.96% (active); in [11], 29.9%; in assay [12], 6.23% (active). Besides, the growth in assay [13] was -5.75% (active); in assay [14], -12.6% (active); in assay [15], -15.9% (active); in [16] it was 21.4%; in assay [17], -30.4% (active); in assay [18], -16.9% (active). Besides, the growth in assay [19] is 9.69% (active); in assay [20] it was -24.7% (active).
Consider `O=C(COc1ccc(/C=C2\Oc3ccccc3C2=O)cc1)Nc1nccs1`, for which the growth in assay [1] is 87.6%; in assay [2], 89.8%; in [3], 89.3%; in assay [4] it was 86.8%; in assay [5], 107%; in [6] it was 34.3%. Moreover, the growth was -30.2% (active) in [7]; 97.5% in assay [8]; 88.1% in assay [9]; 107% in [10]; 109% in assay [11]; 70.1% in assay [12]. For the same compound, the growth was 98.1% in [13]; 76.6% in assay [14]; 95.5% in [15]; 75.1% in assay [16]; 116% in assay [17]; 99.9% in assay [18]. Also, the growth is 113% in [19] and 105% in assay [20].
Regarding `CC1(C)CC[C@]2(CO)CC[C@]3(C)C(=CC[C@@H]4[C@@]5(C)CCNCC(C)(C)[C@@H]5CC[C@]43C)[C@@H]2C1`, the growth in [1] is 88.4%; in assay [2], 106%; in assay [3], 68.9%; in assay [4], 99.3%; in [5], 49.5%; in assay [6], 64.2%. In addition, the growth is 70.7% in assay [7]; 85.6% in assay [8]; 84.6% in assay [9]; -44.1% (active) in [10]; 81.5% in assay [11]; 7.94% (active) in assay [12]. The growth in [13] is 63.1%; in assay [14] it was 73.7%; in assay [15], 61.6%; in assay [16], 105%; in assay [17], 97.6%; in assay [18] it was 85.8%. Besides, the growth is 9.86% (active) in assay [19] and -2.42% (active) in assay [20].
In the case of `COC(=O)c1c(C)nc(C)c2c1C(=O)C(Br)=C(NCCN1CCOCC1)C2=O`, the growth is 89% in [1]; 107% in assay [2]; 96.2% in assay [3]; 133% in [4]; 88.6% in assay [5]; 118% in assay [6]. For the same compound, the growth in [7] is 102%; in assay [8], 98.6%; in assay [9], 101%; in [10], 56.5%; in assay [11], 112%; in [12] it was 97.4%. Also, the growth was 37% in [13]; 112% in assay [14]; 106% in [15]; 95.3% in assay [16]; 95.8% in assay [17]; 107% in assay [18]. In addition, the growth in assay [19] was 87.5%; in assay [20] it was 87.8%.
Take `CNc1nc2ncc(-c3c(C)noc3C)cc2n1Cc1ccccc1`: the growth in assay [1] was 55.5%; in [2], 56.6%; in assay [3], 67.1%; in [4] it was 41.4%; in assay [5], 64.9%; in assay [6], 7.09% (active). Besides, the growth in [7] was 57.1%; in assay [8], 54.4%; in [9], 43.3%; in assay [10], 29.8%; in assay [11], 79.4%; in [12], 49.3%. Also, the growth in [13] is 45.4%; in assay [14] it was 50.3%; in [15], 54.1%; in [16], 80.7%; in [17], 57.4%; in assay [18], 41%. The growth was 42.3% in assay [19] and 31.5% in assay [20].
